Assay outcomes as filed in PubChem.
JMJD2A Tudor inh: qHTS Assay for Inhibitors of JMJD2A-Tudor Domain; AlphaScreen JMJD2A-Tudor / H3K4me3 peptide binding; Lysine-specific demethylase 4A (Homo sapiens), O75164; Potency, µM (highest dose often 114 µM), inactives show at the top dose activity change, negative = inhibition, most hits filed as inhibitors; 390,000 compounds, 4.4% hits; AID 504339, 2011; also: % is scaled to controls: 0 for no effect and ±100 for the full control effect; nearly all actives have a fitted effect of over 50% in size
ALOX12 inh: Primary qHTS assay for inhibitors of human arachidonate 12S-lipoxygenase (ALOX12): Round 2. Polyunsaturated fatty acid lipoxygenase ALOX12 (Homo sapiens), P18054. 580,000 compounds, 1.1% hits. purified 12hLO, xylenol orange hydroperoxide absorbance. Potency, µM (doses to about 108 µM), inactives show top-dose activity change, negative = inhibition, actives largely listed as inhibitors; also: % is scaled to controls: 0 for no effect and ±100 for the full control effect
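Hydroperoxide product was detected by ferrous iron/xylenol orange as the 573 to 405 nm absorbance ratio. Arachidonic acid at 40 uM (final) was turned over for 30 min at room temperature by 150 nM human 12hLO, pH 7.0 Hepes buffer, after 15 min compound preincubation.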
BAZ2B block: qHTS Assay for Inhibitors of BAZ2B | 360,000 compounds, 4.4% hits | Potency, µM (doses to about 114 µM), for inactives: top-dose activity change, negative = inhibition, usual class: inhibitors | AlphaScreen BAZ2B-H3K14Ac peptide displacement | AID 504333, 2011; also: % is scaled to controls: 0 for no effect and ±100 for the full control effect; nearly all actives have a fitted effect of over 60% in size
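In this displacement format the biotinylated H3(5-23) peptide acetylated at Lys14 serves as ligand at 50 nM, with BAZ2B at 50 nM in PBS pH 7.4 containing 0.01% Tween-20. Donor and acceptor beads are 10 ug/mL final.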
HP1b binding inh: HTS for Inhibitors of HP1-beta Chromodomain Interactions with Methylated Histone Tails; Chromobox protein homolog 1 (Homo sapiens), P83916; AlphaScreen HP1-beta / biotin-H3K9me3 peptide binding; Potency, µM (top dose mostly 114 µM), for the others: top-dose activity change, negative = inhibition, most hits filed as inhibitors; 390,000 compounds, 0.56% hits; AID 540317, 2011; also: nearly all actives have a fitted effect of over 70% in size
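AlphaScreen: HP1-beta (50 nM) preformed 30 min with biotin-H3(1-18)K9me3 peptide (50 nM) in PBS pH 7.4, 0.01% Tween-20. Compound added for 30 min at RT, then streptavidin donor/nickel chelate acceptor beads (10 ug/mL) for 30 min.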
G9a block: qHTS Assay for Inhibitors of Histone Lysine Methyltransferase G9a; G9a H3K9 monomethylation, AlphaScreen, 2 h; 350,000 compounds, 8.8% hits; Potency, µM (doses to about 102 µM), inactives show at the highest dose activity, negative = inhibition, most hits filed as inhibitors; AID 504332, 2011; also: % is scaled to controls: 0 for no effect and ±100 for the full control effect; nearly all actives have a fitted effect of over 75% in size
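G9a (20 nM) preincubated 15 min RT with compounds, then 500 nM biotinylated H3K9 peptide and 20 uM SAM added; 2 h RT reaction. Monomethyl-H3K9 product detected by AlphaScreen with anti-H3K9me1 antibody, streptavidin donor and anti-rabbit IgG acceptor beads.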
PLK1 PBD block: qHTS for Inhibitors of PLK1-PDB (polo-like kinase 1 - polo-box domain): Primary Screen; Serine/threonine-protein kinase PLK1 (Homo sapiens), P53350; Plk1 PBD binding of FITC phosphopeptide, fluorescence polarization; Potency, µM, without a hit: max response, negative = inhibition, most hits filed as inhibitors; 360,000 compounds, 2.8% hits; also: series mostly up to about 57 µM; % is scaled to controls: 0 for no effect and ±100 for the full control effect; nearly all actives have a fitted effect of over 65% in size
Target sequence (P53350 whole entry, looked up, the tested form may be a part): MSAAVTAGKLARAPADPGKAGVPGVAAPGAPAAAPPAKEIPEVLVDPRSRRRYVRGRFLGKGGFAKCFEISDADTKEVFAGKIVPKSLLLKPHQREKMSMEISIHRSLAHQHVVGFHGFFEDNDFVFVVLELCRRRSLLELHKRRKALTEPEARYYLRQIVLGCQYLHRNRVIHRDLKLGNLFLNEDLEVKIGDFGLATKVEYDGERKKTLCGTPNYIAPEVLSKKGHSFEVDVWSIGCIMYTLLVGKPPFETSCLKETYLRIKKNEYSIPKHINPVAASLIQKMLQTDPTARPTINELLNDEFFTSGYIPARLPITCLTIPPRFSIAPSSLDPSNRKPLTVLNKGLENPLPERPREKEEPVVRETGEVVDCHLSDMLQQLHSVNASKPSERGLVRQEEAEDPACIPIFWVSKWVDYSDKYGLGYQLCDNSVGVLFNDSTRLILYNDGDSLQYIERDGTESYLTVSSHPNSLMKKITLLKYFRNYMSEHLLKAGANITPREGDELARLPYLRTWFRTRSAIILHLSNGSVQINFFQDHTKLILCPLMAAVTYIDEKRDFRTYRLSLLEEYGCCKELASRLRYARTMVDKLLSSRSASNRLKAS
An asterisk follows results filed as active; ? = inconclusive; . = no result shown; [ ] = remark or other dose. Shown are actives, neighbours in structure and some others; about 9% of the full set was active somewhere. Calls follow the shape of the dose curve; as a rule, active = well fitted curve in the direction sought with a large enough effect; inconclusive = small, poorly fitted or top-dose-only effect, or another doubt; inactive = no such curve, though single readings can be large; an effect the other way counts as inactive or inconclusive. Potency is read from the fitted curve at half-maximal effect.

SMILES	JMJD2A Tudor inh	ALOX12 inh	BAZ2B block	HP1b binding inh	G9a block	PLK1 PBD block
Cc1cccc(-c2ccccc2C(=O)O)c1	.	-24%	.	.	.	.
O=C(Nc1ccc(CN2CCOCC2)cc1)c1ccc(-c2ccc(Cl)cc2Cl)o1	-27%	?	?	3%	40µM*	4%
O=C(NC1CCCC1)C(c1cc2c(cc1[N+](=O)[O-])OCO2)N1CCCC1 (stereo not given)	-9%	0%	-21%	17%	-25%	3%
CN(CC(=O)Nc1ccccc1Cl)C(=O)c1cccc(-n2cccc2)c1	-30%	-1%	?	-9%	-4%[12.7 µM]	-6%
c1csc(-c2nn3c(-c4ccncc4)nnc3s2)c1	.	.	0%	.	12%	.
COc1ccc(-n2c(CCc3ccccc3)nnc2SCC(=O)NCc2ccccc2)cc1	-19%	2%	-32%	27%	?	-12%
O=C(/C=C/c1ccc(-c2cccc(Cl)c2)o1)c1cc(Cl)ccc1Cl	.	18µM*	.	.	.	.
Cc1ccc(-c2csc(NC(=O)C3CSC4(C)CCC(=O)N34)n2)cc1 (stereo not given)	-2%	-10%	79µM*	7%	1%[0.501 µM]	-8%
C[C@H](NC(=O)OC(C)(C)C)c1nnc(SCC(=O)c2ccc(Cl)cc2)o1	-11%	0%	-5%	26%	-39%	-16%
CC(C)Oc1ccc(C(CCN)C2CCCCC2)cc1 (stereo not given)	22µM*	?	50µM*	79µM*	16µM*	-4%
Cn1c(CSc2ccccc2)c(C#N)c2ccccc21	99%	-3%	42%	166%	163%	-5%
NC1=NC(=Nc2ccc(S(=O)(=O)N3CCOCC3)cc2)c2ccccc21	0%	0%	3%	192%	-1%[59 µM]	-4%
O=C(c1ccn[nH]1)N1CC(c2ncc3c(-c4cccc(C(F)(F)F)c4)nccn23)C1	.	80%[176 µM]	.	.	.	.
COCCNC(=O)C(c1ccco1)N(C(=O)Cn1nnc2ccccc21)c1ccccc1C (stereo not given)	-7%	-1%	0%	31%	-1%[12.7 µM]	-4%
C=CCNc1oc(-c2ccc(OC)cc2)nc1C#N	-15%	15%	-5%	3%	56µM*	-5%
O=Cc1n[nH]nc1-c1ccccc1	.	-20%	.	.	.	.
O=C(Cc1ccc2c(c1)OCCO2)c1c(O)cc(O)cc1O	?	?	11%	8%	-9%[59 µM]	-14%
Cc1ccc2nc(N(CCCN(C)C)C(=O)CCc3ccccc3)sc2c1	-20%	?	-7%	17%	?	-12%
CC(=O)Nc1ccc(S(=O)(=O)N(C)CC(=O)OC2CCCCC2=O)cc1 (stereo not given)	-4%	4%	1%	35%	?	-2%
O=C(Nc1ccccc1N1CCCC1)c1cccc(-c2cc3ccccc3oc2=O)c1	?	6%	?	-21%	?	-17%
CCC(=O)Nc1ccc2oc(-c3cccc(C)c3)nc2c1	?	-13%	-2%	?	18%[12.7 µM]	3µM*
COc1ccc(-n2nnnc2-c2cccnc2)cc1	-3%	-5%	2%	50%	-4%[59 µM]	-5%
CCCNC(=O)CSc1nc(-c2cccs2)cc(C(F)(F)F)n1	-6%	-18%	4%	14%	35%	-6%
Cc1ccc([C@H]2C(C(=O)O)=CC[C@@H](c3ccc(Cl)c(Cl)c3)N2S(=O)(=O)c2ccc(C)cc2)cc1	-21%	?	.	67%	.	30µM*
O=C(Nc1ccccc1C(=O)N/N=C/c1ccccc1)c1ccco1	-15%	4%	-9%	?	32%	0%
SMILES	JMJD2A Tudor inh	ALOX12 inh	BAZ2B block	HP1b binding inh	G9a block	PLK1 PBD block
O=C(CNC(=O)c1ccccc1)NCCc1ccc(O)c(O)c1	.	?	-19%	.	8.9µM*	.
CN(C(=O)c1cc2cccc([N+](=O)[O-])c2[nH]1)C1CCCCC1	.	14%	.	.	.	.
c1ccc(C2=NNC(c3ccccn3)=NN2)nc1	7.1µM*	?	2.8µM*	49%	32µM*	-1%
c1cnc2ccc(-n3ccnc3)cc2c1	.	5%	.	.	.	-9%
Cn1nc(-c2ccc(Cl)cc2)c2cc(C(=O)NCCN3CCOCC3)sc21	-18%	-4%	9%	16%	71µM*	-7%
C=CCNC(=S)N/N=C(\C)c1ccc(OC)cc1	-21%	40µM*	?	6%	24%[59 µM]	-6%
Cc1ccc2ccc(S(=O)(=O)NCc3ccco3)cc2c1	-21%	?	-18%	4%	35µM*	-23%
O=C1CC(N2CCCN(C3CC(=O)N(c4ccc(F)cc4)C3=O)CC2)C(=O)N1c1ccc(F)cc1 (stereo not given)	-22%	4%	3%	40%	?	-9%
CN1CCC2(CC1)N=C(c1ccc(F)cc1)C(=S)N2C(=O)c1ccccc1	?	?	9%	?	22µM*	?
CC(CS(=O)(=O)c1ccc2c(c1)NC(=O)CS2)C(=O)NCc1ccccc1Cl (stereo not given)	25µM*	-29%	14µM*	13µM*	?	?
CC(C)CN(C(=O)COC(=O)c1cnccn1)c1c(N)n(Cc2ccccc2)c(=O)[nH]c1=O	-5%	-27%	-5%	30%	?	0%
NC(=O)c1cc2ccccc2o/c1=N\NC(=O)c1ccccc1O	-20%	-13%	?	48%	32µM*	-15%
CN1CC(=O)N(c2ccccc2)Cc2c1ncnc2N1CCc2ccccc2C1	.	32µM*	.	.	.	.
COc1ccc(-c2csc(Cc3nnc4n3CCCCC4)n2)cc1	-18%	-7%	?	11%	-19%[12.7 µM]	-6%
O=C(Cn1c(=O)[nH]c2ccccc2c1=O)Nc1ccc2c(c1)OCO2	?	-4%	-28%	5%	?	-11%
Cc1ccc(N(Cc2cc3ccc(C)cc3[nH]c2=O)C(=O)c2ccco2)cc1	-36%	?	-22%	-2%	?	27µM*
C/C(=C\C(=S)Nc1ccccc1)Nc1ccc2ccccc2c1	79µM*	?	25µM*	?	-49%[59 µM]	-18%
CCCC#Cc1ccc2c(c1)COc1c3ccccc3nn1-2	8%	2%	8%	69%	10%[2.33 µM]	4%
CCCc1ccc(-c2cc(N)n[nH]2)cc1	-27%	0%	79µM*	9%	22%	-6%
CC(=O)NNC(=O)c1sc(=S)n(C)c1C	-1%	0%	1%	17%	23%[59 µM]	4%
O=C(COc1ncnc2ccccc12)Nc1ccc(F)c(F)c1	.	22%	.	.	.	.
COc1ccc(CN2CCN(Cc3ccco3)CC2)c(OC)c1	3.2µM*	?	40µM*	?	40µM*	5%
